According to the supplement of paper PMC7156485:
“And” between values parts separate entries of the source, which are not always exact repeats. Equal entries are not always repeated. ± gives the standard deviation of the averaged measurements.

Key:
Settings in all cases: concentration: 10 µM; 24 h
HCC1569 [1] = assay: cell number relative to DMSO (% of DMSO); higher = more cells (less growth inhibition / toxicity)
Outline: (§1)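 After 24 h at 37 °C with compounds at 10 µM, in triplicate, HCC1569 and TDF cells were fixed with 3.7% formaldehyde. Immunostaining used a rabbit anti-H1.0 antibody and an AlexaFluor 647 secondary, with DAPI, and six fields per well were imaged at ×10. H1.0 nuclear intensity or cell number is presented as percent of the plate control, from the median of replicates, with HCC1569 values smoothed for positional effects.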

TDF [2] = assay: as above
Outline: as §1

TDF [3] = assay: H1.0 immunofluorescence intensity relative to DMSO (% of DMSO); higher = stronger H1.0 induction, active = 120 or more
Outline: as §1

HCC1569 [4] = assay: H1.0 immunofluorescence intensity relative to DMSO (% of DMSO); higher = stronger H1.0 induction, active = 140 or more
Outline: as §1
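Wherever H1.0 immunofluorescence intensity relative to DMSO is given: TDF is a line of transformed human dermal fibroblasts of mesenchymal origin.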
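Wherever cell number relative to DMSO is given: TDF denotes transformed human dermal fibroblasts of mesenchymal origin.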

Row | Structure (SMILES) | cell number (HCC1569 [1]) | cell number (TDF [2]) | H1.0 immunofluorescence intensity (TDF [3]) | H1.0 immunofluorescence intensity (HCC1569 [4])
1 | COc1ccccc1N1CCN(CCCCNC(=O)c2ccc3ccccc3c2)CC1 [N-{4-[4-(2-methoxyphenyl)-1-piperazinyl]butyl}-2-naphthamide] | 96.6 | 98.1 | 96.7 (inactive) | 114 (inactive)
2 | COc1ccc2c(c1)c(CC(=O)OCC(=O)O)c(C)n2C(=O)c1ccc(Cl)cc1 [Acemetacin] | 96.5 | 94.4 | 95.4 (inactive) | 104 (inactive)
3 | CN(C)[C@@H](CCOc1cccc2ccccc12)c1ccccc1.Cl | 90.3 | 92.4 | 104 (inactive) | 142 (active)
4 | Cc1ncc([N+](=O)[O-])n1CC(C)O (centres undefined) [Secnidazole] | 102 | 96.6 | 93.5 (inactive) | 107 (inactive)
5 | CC[N+](CC)(CC)CCOc1ccc(C=Cc2ccccc2)cc1.[I-] | 99.7 | 72.2 | 104 (inactive) | 111 (inactive)
6 | CNc1nccc(-c2cccnc2Oc2cc(C(=O)Nc3cccc(C(F)(F)F)c3)ccc2C)n1 | 82.3 | 103 | 92.9 (inactive) | 102 (inactive)
7 | Nc1ccn(C2CCC(CO)O2)c(=O)n1 (centres undefined) [2',3'-dideoxycytidine] | 99.7 | 102 | 89.2 (inactive) | 87.7 (inactive)
8 | C=CC1CN2CCC1CC2C(O)c1ccnc2ccc(OC)cc12.Cl.O.O (centres undefined) | 99.036 ± 0.095 | 99.4 ± 3.1 | 98.1 (inactive) | 92.6 (inactive)
9 | COc1cc2c(CCNC(C)=O)c[nH]c2cc1O [6-Hydroxymelatonin] | 100 | 110 | 91.4 (inactive) | 94 (inactive)
10 | CCCCc1oc2ccccc2c1C(=O)c1cc(I)c(OCCN(CC)CC)c(I)c1.Cl [Amiodarone.HCl] | 99.7 | 105 | 93.8 (inactive) | 110 (inactive)
11 | C[N+](C)(C)CCCCCC[N+](C)(C)C.[Br-].[Br-] [Hexamethonium bromide] | 104 | 103 | 98.5 (inactive) | 102 (inactive)
12 | CC[C@H](C(=O)Nc1ccccc1N1CCCC1)c1ccccc1 [(2S)-2-Phenyl-N-[2-(1-pyrrolidinyl)phenyl]butanamide] | 101 | 103 | 96.1 (inactive) | 105 (inactive)
13 | COc1cccc2c1C(=O)c1c(O)c3c(c(O)c1C2=O)CC(O)(C(C)=O)CC3OC1CC(N)C(O)C(C)O1 (centres undefined) [Daunorubicin] | 53.3 ± 2.3 | 8.2 ± 1.4 | 134 (active) | 1730 (active)
14 | CCCCCC(O)C=CC1OC(=O)CC(O)C1CC=CCCCC(=O)O (centres undefined) [11-Dehydro-thromboxane B2] | 100 | 97 | 98.6 (inactive) | 102 (inactive)
15 | Cl.Nc1cc(Nc2ccc(S(N)(=O)=O)cc2)ncn1 | 100 | 93.3 | 98.4 (inactive) | 102 (inactive)
16 | COc1cc2nc(N3CCN(C(=O)C4CCCO4)CC3)nc(N)c2cc1OC.Cl (centres undefined) [Terazosin hydrochloride] | 100 | 95.1 | 92.6 (inactive) | 102 (inactive)
17 | O=C1NC(=O)C(c2cnc3ccccn23)=C1c1cn2c3c(cc(F)cc13)CN(C(=O)N1CCCCC1)CC2 | 66.9 | 63 | 138 (active) | 176 (active)
18 | CCCCCC(O)C=CC1=C(CCCCCCC(=O)O)C(=O)CC1 (centres undefined) [Prostaglandin B1] | 101 ± 2.6 | 108.4 ± 0.5 | 97.7 (inactive) | 101 (inactive)
19 | CCCCCCCCC=CCC=CCC=CCCCC(=O)O [5(Z), 8(Z), 11(Z)-Eicosatrienoic Acid] | 102 ± 2.9 | 105 ± 7.9 | 98.1 (inactive) | 97.8 (inactive)
20 | CCN(CC)CCOC(=O)c1ccc(N)cc1.Cl [Procaine hydrochloride] | 105 | 100 | 91.3 (inactive) | 97.8 (inactive)
21 | O=c1[nH]c(=O)n(C2CC(O)C(CO)O2)cc1I (centres undefined) [Idoxuridine] | 103 | 100 | 92.2 (inactive) | 121 (inactive)
22 | Cc1ccc(S(=O)(=O)Cc2nc(-c3ccc(C(=O)NCc4cccnc4)cc3)oc2C)cc1 | 87 | 86.8 | 102 (inactive) | 127 (inactive)
23 | O=C(Nc1ncc(-c2cc(C(F)F)nn2-c2c(Cl)cccc2Cl)s1)C1CC1 | 52.3 | 9.11 | 176 (active) | 149 (active)

Row | Structure (SMILES) | cell number (HCC1569 [1]) | cell number (TDF [2]) | H1.0 immunofluorescence intensity (TDF [3]) | H1.0 immunofluorescence intensity (HCC1569 [4])
24 | CCC=CCC=CCC=CCCCCCCCCCCCC(=O)O [Docosatrienoic acid] | 101 ± 2.4 | 97.7 ± 10 | 100 (inactive) | 102 (inactive)
25 | CN(C)CCN(Cc1cccs1)c1ccccn1.Cl [Methapyrilene hydrochloride] | 112 | 95.7 | 93 (inactive) | 92.7 (inactive)
26 | C(=Cc1ccccc1)CN1CCN(C(c2ccccc2)c2ccccc2)CC1 [Cinnarizine] | 74.9 | 74.1 | 106 (inactive) | 101 (inactive)
27 | CCN1CCN(C(=O)NC(C(=O)NC2C(=O)N3C2SC(C)(C)C3C(=O)O)c2ccccc2)C(=O)C1=O (centres undefined) [Piperacillin] | 101 | 100 | 95.4 (inactive) | 119 (inactive)
28 | Cc1cccc2c3c(ccc12)C1=C(C(=O)C3=O)C(C)CO1 (centres undefined) [Dihydrotanshinone] | 53.6 | 33.6 | 111 (inactive) | 106 (inactive)
29 | CC(=O)OCC(=O)C1(O)CCC2C3CCC4=CC(=O)CCC4(C)C3C(=O)CC21C (centres undefined) [Cortisone 21-acetate] | 101 | 120 | 97.5 (inactive) | 89.1 (inactive)
30 | C#CCNCc1cc2cc(OCc3ccccc3)ccc2[nH]1 [N-((5-(benzyloxy)-1H-indol-2-yl)methyl)prop-2-yn-1-amine] | 82.8 | 91 | 96 (inactive) | 136 (inactive)
31 | COc1ccc(C=C2c3ccccc3C(=O)c3ccccc32)cc1O [10-(3-hydroxy-4-methoxybenzylidene)-9(10H)-anthracenone] | 62.7 | 10.4 | 189 (active) | 207 (active)
32 | CN1C(C(=O)Nc2ccccn2)=C(O)c2sccc2S1(=O)=O [Tenoxicam] | 100 | 87.8 | 95 (inactive) | 93.3 (inactive)
33 | CCCCCCCCCCCC=CCC=CCCCC(=O)O [Eicosa-5,8-dienoic acid (20:2 n-12)] | 101 | 99.6 | 96.8 (inactive) | 105 (inactive)
34 | CCCCCCCCC1OC1CCCCCCCC(=O)O (centres undefined) [Epoxy-oleic acid] | 97.7 | 99.9 | 96.8 (inactive) | 99.1 (inactive)
35 | Nc1ccc(C(=O)Nc2cccc(-c3nc(N4CCOCC4)c4oc5ncccc5c4n3)c2)cn1 [PIKfyve Inhibitor] | 63.9 | 56.2 | 112 (inactive) | 151 (active)
36 | CCCCCCCCCC(=O)NC(CN1CCOCC1)C(O)c1ccccc1 (racemic) | 99.8 | 93.9 | 96.7 (inactive) | 106 (inactive)
37 | Cc1cc(C)c(NC(=O)CC(CC(=O)[O-])c2cccc3ccccc23)c(C(=O)N2CCC3(CCCC3)CC2)c1.[Na+] (centres undefined) | 105 | 102 | 101 (inactive) | 99.8 (inactive)
38 | CCC1(O)CC2CN(CCc3c([nH]c4ccccc34)C(C(=O)OC)(c3cc4c(cc3OC)N(C)C3C(O)(C(=O)OC)C(OC(C)=O)C5(CC)C=CCN6CCC43C65)C2)C1.O=S(=O)(O)O (centres undefined) [Vinblastine sulfate salt] | 48.9 | 16.8 | 152 (active) | 132 (inactive)
39 | N[C@H](CO)C(=O)O [D-Serine] | 104 | 112 | 87.2 (inactive) | 102 (inactive)
40 | Cc1ccc(S(=O)(=O)C=CC#N)cc1 | 68.3 and 78.4 | 103 and 100 | 98.9 (inactive) and 92.5 (inactive) | 191 (active) and 104 (inactive)
41 | CC(C)[N+]1(C)C2CCC1CC(OC(=O)C(CO)c1ccccc1)C2.[Br-] (centres undefined) [Ipratropium.Br] | 102 | 98 | 91.5 (inactive) | 110 (inactive)
42 | CC1(C)CC1C(=O)NC(=CCCCCSCC(N)C(=O)O)C(=O)O (centres undefined) [Cilastatin] | 100 | 94 | 101 (inactive) | 119 (inactive)
43 | CCC(CCC(C)C1CCC2C3CC=C4CC(O)CCC4(C)C3CCC12C)C(C)C (centres undefined) | 99.8 | 92.5 | 105 (inactive) | 90.6 (inactive)
44 | CCCCCC=CCC=CC=CC=CC(SCC(N)C(=O)O)C(O)CCCC(=O)O (centres undefined) [Leukotriene E4] | 103 | 101 | 92.6 (inactive) | 102 (inactive)
45 | COc1cccc2c1C(=O)c1c(O)c3c(c(O)c1C2=O)CC(O)(C(=O)CO)CC3OC1CC(N)C(O)C(C)O1.Cl (centres undefined) [Doxorubicin.HCl] | 59.6 ± 3.9 | 17.1 ± 3.7 | 132 (active) | 1430 (active)
46 | CN(C)CCC(c1ccc(Br)cc1)c1ccccn1.O=C(O)C=CC(=O)O (racemic) | 101 | 98.7 | 97.9 (inactive) | 94.6 (inactive)
